In the library only some 10% were active in any assay of this set; here they are far more common.
Mm-Cpn inhibitor: Inhibitors of TCP-1 ring complex (TRiC) of Methanococcus maripaludis (MmCpn): qHTS; Chaperonin Mm-Cpn (Methanococcus maripaludis); purified Mm-Cpn ATPase, ADP Transcreener TR-FRET; Potency, µM (titrated, usually from 76.9 µM), without a hit: at the top dose activity, negative = inhibition, hits mostly inhibitors; 330,000 compounds, 0.031% hits; AID 504842, 2011; further: potency means the concentration at half of the fitted maximal effect; nearly all actives have a fitted effect of over 80% in size
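TR-FRET (320 nm excitation; 590 and 665 nm emission) reports ADP made from 10 uM ATP by 25 nM enzyme; compounds were preincubated 10 min, reaction run 30 min, both at 37°C.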
PLK1 PBD block: qHTS for Inhibitors of PLK1-PDB (polo-like kinase 1 - polo-box domain): Primary Screen; Serine/threonine-protein kinase PLK1 (Homo sapiens), P53350; Plk1 PBD binding of FITC phosphopeptide, fluorescence polarization; Potency, µM, for inactives: max response, negative = inhibition, most hits filed as inhibitors; 360,000 compounds, 2.8% hits; AID 720504, 2013; further: potency means the concentration at half of the fitted maximal effect; series mostly up to about 57 µM; nearly all actives have a fitted effect of over 65% in size
VDR inhibitor: Inhibitors of the vitamin D receptor (VDR): qHTS | Vitamin D3 receptor (Homo sapiens), P11473 | VDR-SRC2-3 peptide fluorescence polarization, 2 h | Potency, µM, inactives show max response, negative = inhibition, usual class: inhibitors | 400,000 compounds, 0.93% hits; further: potency means the concentration at half of the fitted maximal effect
Target sequence (P11473 whole entry, looked up): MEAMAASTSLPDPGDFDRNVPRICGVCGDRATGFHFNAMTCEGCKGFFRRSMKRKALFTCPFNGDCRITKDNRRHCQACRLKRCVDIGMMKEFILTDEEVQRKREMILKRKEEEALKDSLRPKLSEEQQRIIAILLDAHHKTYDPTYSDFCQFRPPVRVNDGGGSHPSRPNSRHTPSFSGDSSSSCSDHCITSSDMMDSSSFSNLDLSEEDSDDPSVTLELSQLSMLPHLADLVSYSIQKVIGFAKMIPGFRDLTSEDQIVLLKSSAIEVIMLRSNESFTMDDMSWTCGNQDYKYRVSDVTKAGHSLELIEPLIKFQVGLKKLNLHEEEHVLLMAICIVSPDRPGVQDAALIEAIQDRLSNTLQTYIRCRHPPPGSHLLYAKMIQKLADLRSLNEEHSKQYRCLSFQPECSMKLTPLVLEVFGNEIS
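FP read-out; VDR + SRC2-3 coactivator peptide; 23 nl compound by pintool; 2 h RT incubation; reagents held at 4 deg C, protected from light.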
CCT modulator: High-Throughput Screening for Modulators of Cytosolic Chaperonin Activity | purified chaperonin ATPase assay, HTRF ADP detection, 30 min | activity change, % (no concentration beside the values), hits read low | 360,000 compounds, 0.3% hits; in the data active means activity change below about -30%
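ATPase activity: ADP formed was measured by HTRF Transcreener (665/615 nm ratio) after 30 min at 37 deg C with 10 uM ATP. Compounds screened at one 76 uM concentration against 40 or 20 nM TRiC in Tris pH 7.4/KCl/MgCl2/DTT buffer.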
G9a block: qHTS Assay for Inhibitors of Histone Lysine Methyltransferase G9a. G9a H3K9 monomethylation, AlphaScreen, 2 h. Histone-lysine N-methyltransferase EHMT2 (Homo sapiens), Q96KQ7. 350,000 compounds, 8.8% hits. Potency, µM (highest dose often 102 µM), for inactives: at the highest dose activity, negative = inhibition, actives largely listed as inhibitors; further: potency means the concentration at half of the fitted maximal effect; nearly all actives have a fitted effect of over 75% in size
Target sequence (Q96KQ7 913-1193 limits assumed): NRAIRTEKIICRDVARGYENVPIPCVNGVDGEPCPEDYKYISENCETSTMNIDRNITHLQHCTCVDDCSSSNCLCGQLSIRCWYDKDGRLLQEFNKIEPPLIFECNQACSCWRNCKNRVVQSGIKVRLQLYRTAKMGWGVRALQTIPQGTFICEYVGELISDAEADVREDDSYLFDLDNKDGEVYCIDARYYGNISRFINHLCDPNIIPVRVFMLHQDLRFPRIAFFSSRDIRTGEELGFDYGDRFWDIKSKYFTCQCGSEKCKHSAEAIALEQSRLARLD
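Signal arises when biotinylated H3K9 peptide, once monomethylated, bridges streptavidin donor and antibody-captured acceptor beads. Enzyme at 20 nM was preincubated 15 min with test compounds; peptide 500 nM and SAM 20 uM then reacted for 2 h.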
Sfp PPTase inh: qHTS Assay for Inhibitors of Bacillus subtilis Sfp phosphopantetheinyl transferase (PPTase). 4'-phosphopantetheinyl transferase ffp (Bacillus subtilis), Q9F4F7. Biochemical Sfp PPTase activity, qHTS. Potency, µM, for inactives: largest response in the series, negative = inhibition, hits mostly inhibitors. 310,000 compounds, 3.5% hits. AID 1490, 2009;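 further: the enzyme is Sfp with the accession as filed and its product quenches rhodamine fluorescence; potency means the concentration at half of the fitted maximal effect; 0% = enzyme reaction without inhibitor and -100% = no enzyme wells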
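Step 1, compound plus 15 nM Sfp-PPTase, 15 min, room temperature. Step 2, add rhodamine-CoA (5 uM) and BHQ-2-YbbR (12.5 uM). Step 3, read 525/598 nm fluorescence at 0 and 30 min.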
The depositor's hits bear a star; ! = a repeat was not active; [ ] = dose if it differs, or a comment. Unless noted, the call rests on the fitted dose curve; in most records, active means well fitted curve in the direction sought with a large enough effect; inconclusive means small, poorly fitted or top-dose-only effect, or another doubt; inactive means no such curve, though single readings can be large; an effect the other way counts as inactive or inconclusive. Unless noted, on the % scale 0 is the no-effect control and ±100 the full control effect.

Results for CC(C)C[C@H](NC(=O)[C@H](Cc1c[nH]c2ccccc12)NC(=O)[C@H](CCCCN)NC(=O)CNC(=O)[C@H](CC(C)C)NC(=O)[C@H](CO)NC(=O)[C@@H](N)Cc1cnc[nH]1)C(=O)NCC(=O)N[C@@H](Cc1cnc[nH]1)C(=O)N1CCC[C@H]1C(=O)N[C@@H](CC(=O)O)C(=O)N[C@@H](CCCCN)C(=O)N[C@@H](Cc1ccccc1)C(=O)O ?
VDR inhibitor: 15%; Sfp PPTase inh: -11%

How did COc1cc2c(cc1OC)C1=NC(=O)CN1C(SCc1ccccc1)=N2 do in these assays?
Mm-Cpn inhibitor: 1%; PLK1 PBD block: 27µM*; VDR inhibitor: -8%; CCT modulator: -2; G9a block: inconclusive; Sfp PPTase inh: inconclusive

What do the screens show for `O=C(N/N=C/c1ccc(-c2ccccc2Cl)o1)c1ccccc1`?
Mm-Cpn inhibitor: 3%; PLK1 PBD block: -13%; VDR inhibitor: -18%; CCT modulator: -4; G9a block: 4%; Sfp PPTase inh: 12%

How did O=C(O)/C=C/C(=O)Nc1ccccc1-c1ccccc1NC(=O)/C=C/C(=O)O do in these assays?
Mm-Cpn inhibitor: 1%; PLK1 PBD block: -24%; VDR inhibitor: -9%; CCT modulator: -1; G9a block: 10µM*; Sfp PPTase inh: 7.9µM*

Results for O=C(CSc1nnc(NC(=O)c2ccco2)s1)Nc1ccccc1Cl ?
Mm-Cpn inhibitor: -11%; PLK1 PBD block: -5%; VDR inhibitor: 4%; CCT modulator: 1; G9a block: 15%; Sfp PPTase inh: -17%

Results for CCOC(=O)N1CCN(S(=O)(=O)c2ccc(C(=O)N(CCN(C)C)c3nc4c(C)cccc4s3)cc2)CC1 ?
Mm-Cpn inhibitor: 0%; PLK1 PBD block: -3%; VDR inhibitor: -13%; CCT modulator: 1; G9a block: 45µM*; Sfp PPTase inh: -3%

How did CCc1ccccc1NC(=O)Cn1nc(C)n2cccc2c1=O do in these assays?
Mm-Cpn inhibitor: 2%; PLK1 PBD block: -6%; VDR inhibitor: 12%; CCT modulator: 1; G9a block: 11%; Sfp PPTase inh: 11%

Results for O=[N+]([O-])c1cc(Cl)ccc1N1CCN(c2cccc(C(F)(F)F)c2)CC1 ?
Mm-Cpn inhibitor: 0%; PLK1 PBD block: -2%; VDR inhibitor: -4%; CCT modulator: -2; G9a block: 25µM*; Sfp PPTase inh: inconclusive

What do the screens show for `CSc1cccc(NC(=O)c2nnn(CC(=O)Nc3cc(C)cc(C)c3)c2N)c1`?
Mm-Cpn inhibitor: 0%; PLK1 PBD block: 13µM*; VDR inhibitor: inconclusive; CCT modulator: -1; G9a block: 6%[59 µM]; Sfp PPTase inh: 13%

How did CC[n+]1ccccc1/C=C1\Sc2ccc(C)cc2N1C do in these assays?
Mm-Cpn inhibitor: 1%; PLK1 PBD block: 2%; VDR inhibitor: -11%; CCT modulator: 2; G9a block: 43%[0.501 µM]; Sfp PPTase inh: -9%

How did [O-][n+]1ccccc1/C=C/c1ccccc1 do in these assays?
PLK1 PBD block: -5%; VDR inhibitor: 11%; CCT modulator: -4

How did Oc1ccccc1Nc1nc(NCC2CCCO2)c2ccccc2n1 (stereo unspecified) do in these assays?
Mm-Cpn inhibitor: 0%; PLK1 PBD block: -5%; VDR inhibitor: 6%; CCT modulator: -3; G9a block: 50µM*; Sfp PPTase inh: -12%

Results for COc1ccc(CNCC2COc3ccccc3O2)cc1 (stereo unspecified) ?
Mm-Cpn inhibitor: 0%; PLK1 PBD block: -1%; VDR inhibitor: 5%; CCT modulator: 1; G9a block: 8.9µM*; Sfp PPTase inh: inconclusive

What do the screens show for `CCc1ccccc1N(C)S(=O)(=O)c1ccc2[nH]cc(C(=O)O)c(=O)c2c1`?
Mm-Cpn inhibitor: 0%; PLK1 PBD block: 1%; VDR inhibitor: -4%; CCT modulator: 0; G9a block: 45µM*; Sfp PPTase inh: 25%

What do the screens show for `O=C(NCCc1csc(-c2ccc(F)cc2)n1)c1cccs1`?
VDR inhibitor: 14%; G9a block: 4%[59 µM]

Results for CN1CCN(S(=O)(=O)c2ccc(NC(=O)COc3ccccc3)cc2)CC1 ?
Mm-Cpn inhibitor: 0%; PLK1 PBD block: -10%; VDR inhibitor: -8%; CCT modulator: -1; G9a block: -8%; Sfp PPTase inh: 8%

What do the screens show for `O=C(c1ccc([N+](=O)[O-])s1)N1CCc2ccccc21`?
Mm-Cpn inhibitor: -1%; PLK1 PBD block: 12%; VDR inhibitor: 1%; CCT modulator: -2; G9a block: 23%; Sfp PPTase inh: 2%

Results for CCOc1cc2[nH]c(=O)n(CCCC(=O)N3CCN(c4ccc(OC)cc4)CC3)c(=O)c2cc1OCC ?
VDR inhibitor: 13%; G9a block: -34%[59 µM]

How did CCCCNC(=O)C(CC)Sc1nnc(-c2cccc(F)c2)c(-c2cccc(F)c2)n1 (stereo unspecified) do in these assays?
VDR inhibitor: 8%; G9a block: -30%[59 µM]

What do the screens show for `CCOc1ccccc1NC(=O)Cn1ncc2c([nH]c3ccccc32)c1=O`?
VDR inhibitor: -3%; G9a block: 31%[59 µM]

What do the screens show for `Cc1ccc(CNC(=O)CSCc2ccccc2C)cc1`?
VDR inhibitor: 7%; G9a block: 6%[59 µM]

How did C/C=C/Cn1c(SCc2ccc(C)cc2)nc2c1c(=O)[nH]c(=O)n2C do in these assays?
Mm-Cpn inhibitor: 1%; PLK1 PBD block: 21µM*; VDR inhibitor: inconclusive; CCT modulator: 1; G9a block: 25µM*; Sfp PPTase inh: -18%

How did Cc1nn(C(C)C(=O)Nc2ccc3c(c2)OCO3)c(C)c1[N+](=O)[O-] (stereo unspecified) do in these assays?
Mm-Cpn inhibitor: 3%; PLK1 PBD block: -4%; VDR inhibitor: 10%; CCT modulator: 0; Sfp PPTase inh: 7%

How did Cc1ccc(-c2cc(C(=O)Nc3c(C(=O)c4ccc(C)c(F)c4)oc4ccccc34)no2)cc1 do in these assays?
VDR inhibitor: 15%; G9a block: 2%[59 µM]

Results for Cc1c(N2CCCC2)cc2c(c1NC(=O)c1ccccc1Cl)C(C)(C)CC2(C)C ?
Mm-Cpn inhibitor: 1%; PLK1 PBD block: -10%; VDR inhibitor: -4%; CCT modulator: -1; G9a block: 28µM*; Sfp PPTase inh: 18%

What do the screens show for `C=CCOc1ccc(CC(=O)O)cc1Cl`?
VDR inhibitor: -2%; G9a block: 27%[59 µM]; Sfp PPTase inh: -8%

What do the screens show for `CCc1ccc(CN(C)C(=O)c2cc(COc3c(F)cccc3F)on2)cc1`?
Mm-Cpn inhibitor: -2%; PLK1 PBD block: 19µM*; VDR inhibitor: -27%; CCT modulator: 0; Sfp PPTase inh: -5%

What do the screens show for `COc1cc(CNc2ccc3c(c2)CCC3)cc(OC)c1O`?
Mm-Cpn inhibitor: 1%; PLK1 PBD block: inconclusive; VDR inhibitor: -15%; CCT modulator: 1; G9a block: inconclusive; Sfp PPTase inh: 40µM*

Screens from PubChem.
